# Key:
# Assay in all cases: PBM binding z-score (relative to random genomic background probes); higher = stronger binding; sequences stand for … in GC…GCGATTGACAGCGTAGAATGAAGG
# [1] = test system: FXR:RXRa (NR concentration 270 nM, RXRa partner concentration 90 nM)
# In short: (§1)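 For binding z-scores, the reference was random background probes on custom Agilent 4×180K protein-binding microarrays. These arrays were incubated 1 h with ligand-free nuclear receptor dimers in PBS pH 7.4, 2% milk, 0.02% Triton X-100, 1 mM DTT, 0.2 mg/mL BSA and 0.4 mg/ml salmon testes DNA. Fluorescence was scanned after antibody detection of each partner (one per run) and regression-normalized.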
# [2] = test system: LXRa:RXRa (NR concentration 270 nM, RXRa partner concentration 90 nM)
# In short: as §1
# [3] = test system: LXRa homodimer (NR concentration 270 nM)
# In short: as §1
# [4] = test system: LXRb:RXRa (NR concentration 270 nM, RXRa partner concentration 90 nM)
# In short: as §1
# [5] = test system: LXRb homodimer (NR concentration 270 nM)
# In short: as §1
# [6] = test system: PPARa:RXRa (NR concentration 270 nM, RXRa partner concentration 90 nM)
# In short: as §1
# [7] = test system: PPARg:RXRa (NR concentration 180 nM, RXRa partner concentration 90 nM)
# In short: as §1
# [8] = test system: PPARg:RXRa 270nM:90nM, anti-RXR (NR concentration 270 nM, RXRa partner concentration 90 nM)
# In short: as §1
# [9] = test system: PPARg:RXRa 30nM:10nM, anti-RXR (NR concentration 30 nM, RXRa partner concentration 10 nM)
# In short: as §1
# [10] = test system: PPARg:RXRa 90nM:30nM, anti-RXR (NR concentration 90 nM, RXRa partner concentration 30 nM)
# In short: as §1
Sequence,PBM binding z-score [1],PBM binding z-score [2],PBM binding z-score [3],PBM binding z-score [4],PBM binding z-score [5],PBM binding z-score [6],PBM binding z-score [7],PBM binding z-score [8],PBM binding z-score [9],PBM binding z-score [10]
AGAATGAGGTTATACGTAGATCTGGGAAGAAAGT,2.02,1.53,-0.23,1.2,-0.294,3.14,1.88,2,0.653,1.38
TAGCCGAGGTCATGCGGGCCAGTATAGTGTCGGC,7.46,5.94,1.69,4.64,1,6.24,6,6.15,2.74,4.56
GCTATTAGTTGAAAGGGCAACCAAATGATTCTCG,0.334,0.735,0.214,0.946,-0.0517,2.45,2.73,4.6,2.34,4.39
ACTAGCAGGCCAAGTTTGGATCACTCAAACAAAG,-0.476,-0.653,-0.239,-0.541,-0.521,-0.385,0.154,-0.662,-0.693,-0.835
CCGACTGGGCCAAAGGTCATTGATTCCAATGCTC,4.37,4.94,3.7,4.49,0.0732,6.09,11,10,8.79,12.1
ATATGTAGGTTAGCTGGGGTCATTCAGACTAGGC,4.38,5.95,3.02,4.75,0.992,5.13,5.66,5.12,2.67,4.46
TATACAGGGTCAAAGGCCGGAGTACGAATGTCGA,6.93,6.1,2.37,4.53,2.31,6.26,7.67,6.73,4.47,6.51
ACAGACAGGTGATGTAGGTAACTCAGGCTATCAT,-0.0766,-0.183,-0.0278,-0.28,-0.53,0.633,0.673,-0.0404,-0.31,-0.171
TCATATAGTTAATACAGGTGAAAGTCGGCATCTA,1.36,1.88,0.641,1.3,0.448,1.8,1.13,2.41,4.54,3.7
ACTTACGGGTCAACGAGGGTATAGCACGCGTATA,6.96,4.31,0.258,3.79,0.591,5.61,5.35,5.06,1.72,3.63
CCGAGTAGGTTATGGGGCAGTCAGGCAACGGTGA,0.0419,0.326,-0.0975,0.378,-0.292,1.76,2.58,3.74,1.39,3.3
GCTTACGGGTCAAAGGTTAGAGCATGAATAGAAT,7.32,5.34,0.175,5.27,-0.0451,6.73,10.6,8.89,8.08,9.45

# Source: the supplement of paper PMC6555819
